# Experimental data reported in PubChem BioAssay (EPA / NIEHS).
# Values joined by “and” are separate entries in the source; they are usually repeats but may differ in a detail not shown here. Identical values can stand only once. Results filed as inconclusive are left out. Some structures have more than one record in an assay (separate samples or runs), and their calls can disagree. Active and inactive are the calls of the source. Rule for the calls: active = hit-call score of the fitted dose curve at least 0.9, where 1 is the maximum; inconclusive = response in the unintended direction; inactive = score below 0.9.
# Biological target: Androgen Receptor/SRC-1 Co-activator, AR (gene 367) (UniProt P10275)
# Test: OT_AR_ARSRC1_0960: Odyssey Thera (OT) 16-hour HEK293T Protein-Complementation Assay for Androgen Receptor/SRC-1 Co-activator (AID 2283353);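 note: actives raise the signal above DMSO so potency reflects increased AR and SRC-1 complex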
# Method in brief: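 Interaction of AR with SRC-1 was followed by YFP fragment complementation in HEK293T cells after 16 h of dosing. Gain of nuclear-over-cytoplasmic 488 nm fluorescence against DMSO controls defined activity.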
# Chain of Androgen Receptor/SRC-1 Co-activator, AR (gene 367) (P10275 whole entry, looked up): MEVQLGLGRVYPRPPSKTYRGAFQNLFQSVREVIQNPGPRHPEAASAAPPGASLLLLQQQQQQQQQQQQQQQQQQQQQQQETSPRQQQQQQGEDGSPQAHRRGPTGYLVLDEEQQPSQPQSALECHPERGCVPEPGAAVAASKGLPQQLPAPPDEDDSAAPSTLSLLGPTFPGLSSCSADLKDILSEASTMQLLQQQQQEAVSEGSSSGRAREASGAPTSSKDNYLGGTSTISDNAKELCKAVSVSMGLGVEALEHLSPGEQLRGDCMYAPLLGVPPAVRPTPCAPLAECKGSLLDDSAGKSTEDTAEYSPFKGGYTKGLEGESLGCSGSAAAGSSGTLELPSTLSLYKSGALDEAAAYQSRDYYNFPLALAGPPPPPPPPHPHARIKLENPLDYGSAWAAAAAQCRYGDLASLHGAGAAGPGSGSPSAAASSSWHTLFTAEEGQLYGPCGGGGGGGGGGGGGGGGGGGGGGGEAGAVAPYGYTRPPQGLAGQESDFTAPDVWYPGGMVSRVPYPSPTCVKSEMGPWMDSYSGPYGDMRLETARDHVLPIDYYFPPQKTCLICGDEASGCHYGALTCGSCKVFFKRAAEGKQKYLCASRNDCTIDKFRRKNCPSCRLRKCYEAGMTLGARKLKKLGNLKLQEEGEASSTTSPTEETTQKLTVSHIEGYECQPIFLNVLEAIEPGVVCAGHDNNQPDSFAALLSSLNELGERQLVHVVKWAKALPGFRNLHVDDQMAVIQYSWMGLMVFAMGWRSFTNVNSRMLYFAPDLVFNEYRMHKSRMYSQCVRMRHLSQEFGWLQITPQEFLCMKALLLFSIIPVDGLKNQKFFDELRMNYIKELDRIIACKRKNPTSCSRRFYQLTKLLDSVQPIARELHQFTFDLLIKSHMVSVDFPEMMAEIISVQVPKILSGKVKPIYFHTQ
Structure (SMILES),AC50,outcome
NS(=O)(=O)C(F)(F)C(F)(F)C(F)(F)C(F)(F)C(F)(F)C(F)(F)C(F)(F)C(F)(F)F,68.4 µM (active),
O=C(N[C@H]1CN2CCC1CC2)c1cc2ccoc2cn1,,inactive
O=C(NC(=O)c1c(F)cccc1F)Nc1cc(Cl)c(OC(F)(F)C(F)F)c(Cl)c1,,inactive
C=CC(=O)NCNC(=O)C=C,,inactive
CCOC(=O)C(O)(c1ccc(Cl)cc1)c1ccc(Cl)cc1,37 µM (active),
CCCCCCCCOC(=O)c1ccccc1C(=O)OCCCCCCCC,,inactive
c1ccc(-c2ccccc2)cc1,,inactive

# Biological target: Androgen Receptor/SRC-1 Co-activator, AR (gene 367) (UniProt P10275)
# Test: OT_AR_ARSRC1_0480: Odyssey Thera (OT) 8-hour HEK293T Protein-Complementation Assay for Androgen Receptor/SRC-1 Co-activator (AID 2283354);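 note: hits raise the complementation signal above DMSO so AC50 marks enhancers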
# Method in brief: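 HEK293T cells stably expressing AR and SRC-1 fused to Venus YFP fragments, imaged 8 h after dosing. Complementation fluorescence scored as nuclear/cytoplasmic ratio at 488 nm in at least 400 cells per image; gain fitted versus DMSO.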
Structure (SMILES),outcome,AC50
NS(=O)(=O)C(F)(F)C(F)(F)C(F)(F)C(F)(F)C(F)(F)C(F)(F)C(F)(F)C(F)(F)F,inactive,
O=C(N[C@H]1CN2CCC1CC2)c1cc2ccoc2cn1,inactive,
O=C(NC(=O)c1c(F)cccc1F)Nc1cc(Cl)c(OC(F)(F)C(F)F)c(Cl)c1,inactive,
C=CC(=O)NCNC(=O)C=C,inactive,
CCOC(=O)C(O)(c1ccc(Cl)cc1)c1ccc(Cl)cc1,,66.7 µM (active)
CCCCCCCCOC(=O)c1ccccc1C(=O)OCCCCCCCC,inactive,
c1ccc(-c2ccccc2)cc1,inactive,
CCC(=O)O[C@H]1CC[C@H]2[C@@H]3CCC4=CC(=O)CC[C@]4(C)[C@H]3CC[C@]12C,,29.9 nM (active) [middle of 6 runs]

# Biological target: rat Mineralocorticoid Receptor (MR), Nr3c2 (gene 25672) (UniProt P22199)
# Test: NVS_NR_rMR: NovaScreen (NVS) Nuclear Receptor Binding Assay for rat Mineralocorticoid Receptor (MR) (AID 2283355)
# Method in brief: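 Cell-free radioligand binding to mineralocorticoid receptor from adrenalectomized rat brain supernatant, scintillation counting after 24 h. Primary screen in duplicate at 25 uM; actives retested in concentration series. Loss of specific binding versus DMSO.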
# Chain of rat Mineralocorticoid Receptor (MR), Nr3c2 (gene 25672) (P22199 whole entry, looked up): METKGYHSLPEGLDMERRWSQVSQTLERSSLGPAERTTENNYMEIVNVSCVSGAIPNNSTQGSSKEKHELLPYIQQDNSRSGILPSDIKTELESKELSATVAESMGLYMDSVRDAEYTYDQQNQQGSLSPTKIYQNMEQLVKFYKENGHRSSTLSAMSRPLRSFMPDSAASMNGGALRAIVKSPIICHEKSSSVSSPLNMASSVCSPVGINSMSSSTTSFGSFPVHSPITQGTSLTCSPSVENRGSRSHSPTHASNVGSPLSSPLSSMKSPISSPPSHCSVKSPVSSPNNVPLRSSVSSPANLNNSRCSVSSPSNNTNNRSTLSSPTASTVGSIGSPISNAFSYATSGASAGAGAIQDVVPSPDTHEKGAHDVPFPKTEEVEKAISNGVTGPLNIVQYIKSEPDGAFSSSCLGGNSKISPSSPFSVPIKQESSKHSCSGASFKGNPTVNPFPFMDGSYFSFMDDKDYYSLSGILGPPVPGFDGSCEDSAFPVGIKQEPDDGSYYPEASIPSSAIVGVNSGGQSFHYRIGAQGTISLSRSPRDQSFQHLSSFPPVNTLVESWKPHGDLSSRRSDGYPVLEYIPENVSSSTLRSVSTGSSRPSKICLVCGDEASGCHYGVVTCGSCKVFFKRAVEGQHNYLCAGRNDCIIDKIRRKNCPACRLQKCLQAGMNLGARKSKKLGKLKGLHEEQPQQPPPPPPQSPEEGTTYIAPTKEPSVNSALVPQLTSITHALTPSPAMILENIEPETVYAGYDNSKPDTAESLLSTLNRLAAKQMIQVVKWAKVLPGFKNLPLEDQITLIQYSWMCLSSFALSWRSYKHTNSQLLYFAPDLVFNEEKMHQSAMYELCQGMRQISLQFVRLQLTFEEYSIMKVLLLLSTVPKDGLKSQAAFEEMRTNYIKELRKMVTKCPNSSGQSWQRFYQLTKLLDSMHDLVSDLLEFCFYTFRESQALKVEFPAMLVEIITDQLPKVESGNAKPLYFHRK
Structure (SMILES),outcome,AC50
CC#Cc1cc(C)nc(Nc2ccccc2)n1,inactive,
C[C@]12CCC(=O)C=C1CC[C@@H]1[C@@H]2CC[C@]2(C)C(=O)CC[C@@H]12,,0.0845 µM (active)
CCC(=O)O[C@H]1CC[C@H]2[C@@H]3CCC4=CC(=O)CC[C@]4(C)[C@H]3CC[C@]12C,,0.517 µM (active)

# Biological target: Estrogen receptor (Homo sapiens) + Estrogen receptor beta (Homo sapiens) (UniProt P03372+Q92731)
# Test: OT_ER_ERaERb_1440: Odyssey Thera (OT) 24-hour HEK293T Protein-Complementation Assay for Estrogen Receptor-alpha/-beta Homodimer (AID 2283356);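 note: heteromer of ER alpha and ER beta binding domains; hits raise reporter fluorescence and both agonists and antagonists give an increase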
# Method in brief: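 Stable HEK293T PCA line, ERα LBD 310-547 + ERβ LBD 263-489 fused to reporter fragments; 24 h treatment; fluorescence read by laser scanning cytometry; positive fitting direction relative to DMSO.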
# Chain of Estrogen receptor (Homo sapiens) + Estrogen receptor beta (Homo sapiens) (P03372 whole entry, looked up, the tested form may be a part): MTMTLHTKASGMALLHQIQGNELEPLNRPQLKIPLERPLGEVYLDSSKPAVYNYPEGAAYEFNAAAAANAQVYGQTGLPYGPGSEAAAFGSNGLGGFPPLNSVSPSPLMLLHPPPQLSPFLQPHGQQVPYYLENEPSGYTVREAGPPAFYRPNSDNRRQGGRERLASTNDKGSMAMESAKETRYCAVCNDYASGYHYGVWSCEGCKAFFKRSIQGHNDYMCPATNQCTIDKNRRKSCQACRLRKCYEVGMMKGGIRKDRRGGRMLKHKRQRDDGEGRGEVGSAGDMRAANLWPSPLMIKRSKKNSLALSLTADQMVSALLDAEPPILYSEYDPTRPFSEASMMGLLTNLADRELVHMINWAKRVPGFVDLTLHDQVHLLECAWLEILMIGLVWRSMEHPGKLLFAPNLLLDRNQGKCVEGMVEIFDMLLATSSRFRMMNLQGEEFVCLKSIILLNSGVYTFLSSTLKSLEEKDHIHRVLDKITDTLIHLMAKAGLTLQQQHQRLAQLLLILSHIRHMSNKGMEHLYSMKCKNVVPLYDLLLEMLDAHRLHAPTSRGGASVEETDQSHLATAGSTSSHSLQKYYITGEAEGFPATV
# Chain of Estrogen receptor (Homo sapiens) + Estrogen receptor beta (Homo sapiens) (Q92731 whole entry, looked up, the tested form may be a part): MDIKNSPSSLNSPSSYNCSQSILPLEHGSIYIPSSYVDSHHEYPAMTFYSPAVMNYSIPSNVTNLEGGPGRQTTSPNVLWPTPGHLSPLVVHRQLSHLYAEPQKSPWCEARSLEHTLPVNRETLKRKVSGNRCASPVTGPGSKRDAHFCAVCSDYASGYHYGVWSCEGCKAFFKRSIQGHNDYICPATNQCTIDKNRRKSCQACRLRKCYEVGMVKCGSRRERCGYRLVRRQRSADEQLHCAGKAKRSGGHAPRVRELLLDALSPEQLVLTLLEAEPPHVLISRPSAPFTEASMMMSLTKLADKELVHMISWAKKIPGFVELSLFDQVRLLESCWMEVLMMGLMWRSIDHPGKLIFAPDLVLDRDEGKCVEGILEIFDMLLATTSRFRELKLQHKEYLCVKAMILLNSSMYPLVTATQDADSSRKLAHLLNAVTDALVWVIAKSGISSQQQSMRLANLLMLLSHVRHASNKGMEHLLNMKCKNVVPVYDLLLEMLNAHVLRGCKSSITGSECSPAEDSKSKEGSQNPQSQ
Structure (SMILES),outcome,AC50
CCC(C)c1cc([N+](=O)[O-])cc([N+](=O)[O-])c1O (stereo not drawn),inactive,
CCCCCCCCCc1ccc(O)cc1,,36.2 µM (active) and 36 µM (active) and 48.1 µM (active)
Cc1cc(O)ccc1Cl,,43.7 µM (active)
Cc1ccc(O)c(C)c1,inactive,
CN(C)CCO,inactive,
OCC(O)CO,inactive,
CC#Cc1cc(C)nc(Nc2ccccc2)n1,inactive,
NS(=O)(=O)C(F)(F)C(F)(F)C(F)(F)C(F)(F)C(F)(F)C(F)(F)C(F)(F)C(F)(F)F,,80.2 µM (active)
O=C(O)C(F)(F)C(F)(F)C(F)(F)C(F)(F)C(F)(F)C(F)(F)C(F)(F)C(F)(F)F,inactive,
C[C@]12CCC(=O)C=C1CC[C@@H]1[C@@H]2CC[C@]2(C)C(=O)CC[C@@H]12,inactive,
CCCN(CCC)N=O,inactive,
C1CC2OC2CC1C1CO1 (stereo not drawn),inactive,
O=C(O)C(F)(F)C(F)(F)C(F)(F)C(F)(F)C(F)(F)F,inactive,
O=C(N[C@H]1CN2CCC1CC2)c1cc2ccoc2cn1,inactive,
O=C(NC(=O)c1c(F)cccc1F)Nc1cc(Cl)c(OC(F)(F)C(F)F)c(Cl)c1,inactive,
CC(C)(O)C(=O)Nc1ccc([N+](=O)[O-])c(C(F)(F)F)c1,inactive,
ClC1=C(Cl)[C@]2(Cl)[C@@H]3[C@@H](Cl)[C@H]4O[C@H]4[C@@H]3C1(Cl)C2(Cl)Cl,,50 µM (active)
C=CC(=O)NCNC(=O)C=C,inactive,
CCOC(=O)C(O)(c1ccc(Cl)cc1)c1ccc(Cl)cc1,inactive,
Oc1ccc(Cl)cc1Cl,inactive,
N#Cc1ccc(N(CC(N)=O)CC(F)(F)F)cc1C(F)(F)F,inactive,
CC(C)(c1ccccc1)c1ccc(O)cc1,,11.9 µM (active)
COc1ccc(O)c(C(C)(C)C)c1,,53.1 µM (active)
CCCCCCCCOC(=O)c1ccccc1C(=O)OCCCCCCCC,inactive,
Clc1ccc(Cl)cc1,inactive,
c1ccc(-c2ccccc2)cc1,inactive,
CCC(=O)O[C@H]1CC[C@H]2[C@@H]3CCC4=CC(=O)CC[C@]4(C)[C@H]3CC[C@]12C,inactive,14.9 µM (active) and 12.4 µM (active) and 14.7 µM (active)
CC(C)C(=O)OCC(C)(C)C(OC(=O)C(C)C)C(C)C (stereo not drawn),inactive,
Nc1ccc(-c2ccc(N)cc2)cc1,inactive,
